Whole data set: some 18,000 sequences, median “TetR repression strength (sort-seq, GFP reporter)” near 0.23, cut for the highest 2% near 0.68. The entries come from a sample that favours the highest values as a whole.

Sequence of TetR (class B, Tn10) (P04483 whole entry): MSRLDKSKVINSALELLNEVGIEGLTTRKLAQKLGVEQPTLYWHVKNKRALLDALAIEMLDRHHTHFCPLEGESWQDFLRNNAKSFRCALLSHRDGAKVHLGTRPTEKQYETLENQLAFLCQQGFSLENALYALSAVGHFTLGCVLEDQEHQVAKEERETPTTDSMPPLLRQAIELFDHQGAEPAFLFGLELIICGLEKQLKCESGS

The target in the assay is TetR (class B, Tn10) (UniProt P04483). Description: TetR repression strength (sort-seq, GFP reporter) (relative to tetO2 = 1); higher = stronger repression. The conditions noted are these: E. coli. The essentials:
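Escherichia coli SIG10-MAX cells carried a low-copy plasmid library in which eight operator positions were randomized between a constitutive promoter and sfGFP, and TetR was expressed constitutively. After 5 h of growth at 37 °C in LB with 50 µg/mL chloramphenicol, 10^6 cells were FACS-sorted into 13 fluorescence bins, and each bin was Illumina-sequenced. Repression strength was the top bin index plus one minus the read-weighted mean bin, divided by the value for the unaltered operator. Across three independent transformations, only library members with ≥30 reads in every replicate and a CV ≤0.5 were averaged.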
On to TCCCGGGAAGTATTCGAGA, for which the TetR repression strength was 0.391. The value for TCCCATGTAGTGTGGGAGA was 0.203; that for TCCCGCGTAGTTGTTGAGA was 0.402. Sequence TCCCAGGCAGTGCAGGAGA had a TetR repression strength of 0.143. The value for TCCCGGTGAGTATGCGAGA was 1.15; that for TCCCCAAAAGTAGATGAGA was 0.081.

Sequence TCCCTCTTAGTGTGGGAGA had a TetR repression strength of 0.0777. The value for TCCCTTTCAGTGACCGAGA was 0.946.

Turning to TCCCTAGGAGTAGGAGAGA, the TetR repression strength was 0.268. TCCCTCGTAGTCTGAGAGA: the TetR repression strength was 1.03. Regarding TCCCCACAAGTATCCGAGA, the TetR repression strength was determined as 0.296. TCCCAACCAGTCATGGAGA returned a TetR repression strength of 0.159. The value for TCCCCACGAGTTCAGGAGA was 0.271.

In the case of TCCCGGAAAGTTGTGGAGA, the TetR repression strength was determined as 0.275. The value for TCCCGGTAAGTAACGGAGA was 0.201; that for TCCCAAACAGTTTGTGAGA was 0.0981. The value for TCCCGTTCAGTTCCTGAGA was 0.705; that for TCCCGAGGAGTCGGCGAGA was 0.0782; that for TCCCATGTAGTATGCGAGA was 0.327. The value for TCCCGATCAGTGCAGGAGA was 0.299; that for TCCCGTTGAGTAGGGGAGA was 0.0793; that for TCCCGAAAAGTGCAGGAGA was 0.26.

Regarding TCCCTTGGAGTCGTTGAGA, the TetR repression strength was 0.304.

In turn, TCCCCGCGAGTGACAGAGA displayed a TetR repression strength of 0.569. The value for TCCCGAGCAGTGGCAGAGA was 0.286; that for TCCCTATCAGTTATAGAGA was 0.809; that for TCCCGGTCAGTCACCGAGA was 0.669. The value for TCCCTGCTAGTGGCAGAGA was 0.119; that for TCCCTCAAAGTGTACGAGA was 0.165; that for TCCCTATCAGTGCCAGAGA was 0.743. In turn, TCCCACCTAGTCTGCGAGA yielded a TetR repression strength of 0.302. Regarding TCCCAGCCAGTCGGGGAGA, the TetR repression strength is 0.184.

Regarding TCCCTTTAAGTTGACGAGA, the TetR repression strength was found to be 0.338.

Take TCCCATGGAGTTTGGGAGA: the TetR repression strength was 0.201. Regarding TCCCACTTAGTTGGGGAGA, the TetR repression strength came to 0.201. TCCCGAAGAGTGTTGGAGA displayed a TetR repression strength of 0.268.

For the sequence TCCCTTTGAGTGAATGAGA, the TetR repression strength came to 0.472. The value for TCCCGATTAGTCTTTGAGA was 0.0932; that for TCCCGGTGAGTATCAGAGA was 0.188. The value for TCCCCTACAGTTCATGAGA was 0.189; that for TCCCAGGGAGTTTTAGAGA was 0.305. Sequence TCCCCTAGAGTGCAAGAGA had a TetR repression strength of 0.552. The value for TCCCTACCAGTGGAAGAGA was 1.24; that for TCCCTAGAAGTTACTGAGA was 0.18; that for TCCCGAGTAGTAACGGAGA was 0.461.

The sequence TCCCTCTCAGTGCTTGAGA gave a TetR repression strength of 0.661. The value for TCCCCACGAGTGGATGAGA was 0.382; that for TCCCAGTTAGTTCGGGAGA was 0.0688; that for TCCCGGTCAGTGATCGAGA was 0.684. Turning to TCCCGGTCAGTCCTCGAGA, the TetR repression strength was 0.15. The value for TCCCCTTGAGTTTGTGAGA was 0.323; that for TCCCGCGAAGTGAGCGAGA was 0.248; that for TCCCTTAAAGTCTACGAGA was 0.771. TCCCAGGGAGTGGAAGAGA had a TetR repression strength of 0.235.

TCCCTCTAAGTGTCCGAGA registered a TetR repression strength of 0.512. The value for TCCCTATCAGTCAAAGAGA was 0.636; that for TCCCGGGGAGTTCGGGAGA was 0.307. The value for TCCCGCTAAGTAGGCGAGA was 0.0386. The value for TCCCGGATAGTATGAGAGA was 0.24. On to TCCCTCGTAGTCTAAGAGA, for which the TetR repression strength is 0.142. Sequence TCCCCACCAGTGAGGGAGA came in with a TetR repression strength of 0.933. The value for TCCCAGTTAGTAATTGAGA was 0.0467; that for TCCCGTGCAGTGCCCGAGA was 0.361; that for TCCCGGTAAGTGAAAGAGA was 0.684. The value for TCCCCACAAGTGAGGGAGA was 0.956; that for TCCCTCCTAGTGCGAGAGA was 0.151. The value for TCCCGGATAGTAGCGGAGA was 0.329. TCCCTAGGAGTACGCGAGA came in with a TetR repression strength of 0.226. For TCCCCTGTAGTGTTTGAGA, the TetR repression strength was determined as 0.396.

Consider TCCCCGTGAGTGCATGAGA, for which the TetR repression strength stood at 0.122. The value for TCCCGCTCAGTGCCAGAGA was 0.801; that for TCCCGAGGAGTACGAGAGA was 0.222. The value for TCCCTTGCAGTTAACGAGA was 0.104; that for TCCCGGGGAGTCCTCGAGA was 0.242. TCCCCAAGAGTTTGGGAGA showed a TetR repression strength of 0.217. The value for TCCCGGCCAGTGGAGGAGA was 0.19; that for TCCCGCCAAGTAAAAGAGA was 0.298. For TCCCCGCAAGTTGTTGAGA, the TetR repression strength came out at 0.198. The value for TCCCGGATAGTTGATGAGA was 0.285; that for TCCCGGTAAGTGGCTGAGA was 1.11. In turn, TCCCCGTAAGTGCAGGAGA had a TetR repression strength of 0.21. TCCCTATCAGTGTCAGAGA: the TetR repression strength came to 0.958. The value for TCCCTATAAGTGGCCGAGA was 0.719; that for TCCCTAGCAGTGAGAGAGA was 0.376; that for TCCCAAGGAGTGGGTGAGA was 0.185. TCCCGGTGAGTAAACGAGA showed a TetR repression strength of 0.0592. The value for TCCCTGCTAGTGAAGGAGA was 0.649; that for TCCCAATCAGTCATCGAGA was 0.557. The value for TCCCGTTGAGTTTCTGAGA was 0.744; that for TCCCTTGGAGTTGAGGAGA was 0.465; that for TCCCTCGTAGTTCGTGAGA was 0.105. On to TCCCCGACAGTGACCGAGA, for which the TetR repression strength is 1.08.

In turn, TCCCGGAAAGTGACCGAGA displayed a TetR repression strength of 0.203. The value for TCCCGACTAGTGATAGAGA was 0.632. The value for TCCCCAGCAGTGAGTGAGA was 0.167; that for TCCCTAAGAGTAAACGAGA was 0.446. The value for TCCCGTCGAGTGAAAGAGA was 0.69; that for TCCCCGGCAGTCGCAGAGA was 0.207. Take TCCCCGTGAGTCAGGGAGA: the TetR repression strength amounted to 0.152.

As to TCCCGCGAAGTTGTTGAGA, the TetR repression strength is 0.112. The value for TCCCTTAAAGTACAGGAGA was 0.125; that for TCCCCGTGAGTCTGAGAGA was 0.215; that for TCCCGCCGAGTTAAGGAGA was 0.19.

In turn, TCCCAAAGAGTGGAGGAGA yielded a TetR repression strength of 0.388. The value for TCCCTGCTAGTAGGAGAGA was 0.415; that for TCCCCGTGAGTTGGAGAGA was 0.319; that for TCCCTACCAGTGATCGAGA was 0.593.

The values above are taken from a collection of fitness landscapes (doi:10.1038/s41467-024-54723-y).
